Here are results for 19 compounds from the supplement of paper PMC6089552.

± gives the standard deviation of the averaged measurements. Out of some 3,200 compounds screened, about 300 (9.4%) showed activity. This excerpt belongs to a sample that is enriched for actives.

The subject of this assay is A673/TR/shEF. Nature of the assay: cell viability (LOESS-normalised, relative to median of negative controls) (log2 ratio); higher = more viable cells (less compound effect), active = hit call of the paper (over 3 MAD below the median). The conditions noted are these: treatment time: 72 h. The procedure, abridged:
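A673/TR/shEF Ewing sarcoma cells (1,500 per well, 384-well plates) were grown with or without doxycycline to induce EWS-FLI1 shRNA knockdown, starting 24 h before compounds. Library compounds at two or more concentrations, with DMSO controls, were added for three days. Cell viability was read by CellTiter-Glo luminescence on an Envision reader, then LOESS-corrected per plate, divided by the median of negative controls and log2-transformed. Hits were wells at least three median absolute deviations from the median of all screened wells.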

[1] abbreviates: 0.25 µM, library screen: screen1, EWS-FLI1 expression: high (no doxycycline).
The mark [2] stands for this setting: 0.25 µM, library screen: screen1, EWS-FLI1 expression: low (doxycycline-induced shRNA knockdown).
[3] abbreviates: 2.5 µM, library screen: screen1, EWS-FLI1 expression: high (no doxycycline).
Where [4] appears, read: 2.5 µM, library screen: screen1, EWS-FLI1 expression: low (doxycycline-induced shRNA knockdown).
The mark [5] stands for this setting: 0.103 µM, library screen: screen3, EWS-FLI1 expression: high (no doxycycline).
Setting [6] is: 0.103 µM, library screen: screen3, EWS-FLI1 expression: low (doxycycline-induced shRNA knockdown).
Where [7] appears, read: 0.308 µM, library screen: screen3, EWS-FLI1 expression: high (no doxycycline).
[8] abbreviates: 0.308 µM, library screen: screen3, EWS-FLI1 expression: low (doxycycline-induced shRNA knockdown).
Setting [9] is: 0.926 µM, library screen: screen3, EWS-FLI1 expression: high (no doxycycline).
Where [10] appears, read: 0.926 µM, library screen: screen3, EWS-FLI1 expression: low (doxycycline-induced shRNA knockdown).
Where [11] appears, read: 2.8 µM, library screen: screen3, EWS-FLI1 expression: high (no doxycycline).
Where [12] appears, read: 2.8 µM, library screen: screen3, EWS-FLI1 expression: low (doxycycline-induced shRNA knockdown).
Setting [13] is: 8.3 µM, library screen: screen3, EWS-FLI1 expression: high (no doxycycline).
Where [14] appears, read: 8.3 µM, library screen: screen3, EWS-FLI1 expression: low (doxycycline-induced shRNA knockdown).
The mark [15] stands for this setting: 25 µM, library screen: screen3, EWS-FLI1 expression: high (no doxycycline).
The mark [16] stands for this setting: 25 µM, library screen: screen3, EWS-FLI1 expression: low (doxycycline-induced shRNA knockdown).
Where [17] appears, read: 0.25 µM, library screen: screen2, EWS-FLI1 expression: high (no doxycycline).
Setting [18] is: 0.25 µM, library screen: screen2, EWS-FLI1 expression: low (doxycycline-induced shRNA knockdown).
Setting [19] is: 2.5 µM, library screen: screen2, EWS-FLI1 expression: high (no doxycycline).
[20] abbreviates: 2.5 µM, library screen: screen2, EWS-FLI1 expression: low (doxycycline-induced shRNA knockdown).

Consider `N/C(=N/c1nc2ccccc2o1)NC(=O)c1cccc(Br)c1`, for which the “cell viability (log2)” value is, setting by setting: under setting [1], 0.0693 (inactive); under setting [2], -0.0125 (inactive); under setting [3], 0.162 (inactive); under setting [4], -0.0831 (inactive).

`CN(Cc1ccccc1)C(=O)C=Cc1ccc([N+](=O)[O-])cc1`: the “cell viability (log2)” value was 0.0837 (inactive) under setting [1], 0.078 (inactive) under setting [2], 0.013 (inactive) under setting [3] and 0.137 (inactive) under setting [4].

Consider `COc1ccc(OC)c(C2NC(=S)NC(C)=C2C(=O)Nc2ccccc2Cl)c1` (configuration not stated), for which the “cell viability (log2)” value is 0.0287 (inactive) under setting [1], 0.0702 (inactive) under setting [2], 0.112 (inactive) under setting [3] and 0.148 (inactive) under setting [4].

On to `COc1cccc2c1C(=O)c1c(O)c3c(c(O)c1C2=O)C[C@@](O)(C(=O)CO)C[C@@H]3O[C@H]1C[C@H](N)[C@H](O)[C@H](C)O1`, for which the “cell viability (log2)” value was -0.177 (inactive) under setting [5]; -0.0878 (inactive) under setting [6]; -0.86 (active) under setting [7]; -0.36 (active) under setting [8]; -1.59 (active) under setting [9]; -0.403 (active) under setting [10]. In addition, the “cell viability (log2)” value under setting [11] was -2.62 (active); the “cell viability (log2)” value under setting [12] was -1.5 (active); the “cell viability (log2)” value under setting [13] is -4.26 (active); the “cell viability (log2)” value under setting [14] is -4.27 (active); the “cell viability (log2)” value under setting [15] is -4.05 (active); the “cell viability (log2)” value under setting [16] is -4.25 (active).

Regarding `CC(=O)[C@]1(O)Cc2c(O)c3c(c(O)c2[C@@H](O[C@H]2C[C@H](N)[C@H](O)[C@H](C)O2)C1)C(=O)c1ccccc1C3=O`, the “cell viability (log2)” value under setting [17] is -2.37 (active), the “cell viability (log2)” value under setting [18] was -0.307 (active), the “cell viability (log2)” value under setting [19] was -3.12 (active) and the “cell viability (log2)” value under setting [20] was -0.984 (active).

`COc1cccc2c1C(=O)c1c(O)c3c(c(O)c1C2=O)C[C@@](O)(C(=O)CO)C[C@@H]3O[C@H]1C[C@H](N)[C@@H](O)[C@H](C)O1`: the “cell viability (log2)” value is -0.347 (active) under setting [5]; -0.195 (active) under setting [6]; -1.12 (active) under setting [7]; -0.399 (active) under setting [8]; -1.58 (active) under setting [9]; -0.41 (active) under setting [10]. In addition, the “cell viability (log2)” value by setting is: under setting [11], -3.26 (active); under setting [12], -1.19 (active); under setting [13], -4.26 (active); under setting [14], -4.27 (active); under setting [15], -4.26 (active); under setting [16], -4.25 (active).

As for `COc1cccc2c1C(=O)c1c(O)c3c(c(O)c1C2=O)C[C@@](O)(C(C)=O)C[C@@H]3O[C@H]1C[C@H](N)[C@H](O)[C@H](C)O1`, the “cell viability (log2)” value was -0.695 (active) under setting [5]; -0.133 ± 0.18 under setting [6]; -1.6 (active) under setting [17]; -0.269 (active) under setting [18]; -1.27 (active) under setting [7]; -0.403 (active) under setting [8]. Moreover, the “cell viability (log2)” value is -2.5 (active) under setting [9]; -0.592 (active) under setting [10]; -2.54 (active) under setting [19]; -0.371 (active) under setting [20]; -3.11 (active) under setting [11]; -1.48 (active) under setting [12]. Also, the “cell viability (log2)” value is -4.09 (active) under setting [13], -3.66 (active) under setting [14], -4.26 (active) under setting [15] and -4.25 (active) under setting [16].

In the case of `Cc1cccc(-n2ncc3c(N4CCCC4)ncnc32)c1`, the “cell viability (log2)” value is, setting by setting: under setting [1], 0.069 (inactive); under setting [2], 0.0339 (inactive); under setting [3], 0.118 (inactive); under setting [4], 0.0767 (inactive).

Turning to `COc1cc(-c2oc3c(OC)c(O)cc(O)c3c(=O)c2O)ccc1O`, the “cell viability (log2)” value runs as follows: under setting [1], 0.0554 (inactive); under setting [2], 0.0375 (inactive); under setting [3], 0.0118 (inactive); under setting [4], 0.0806 (inactive).

In the case of `COc1ccc(OC)c(CN2CCN(Cc3c[nH]c4ccccc34)CC2)c1`, the “cell viability (log2)” value under setting [1] was 0.113 (inactive), the “cell viability (log2)” value under setting [2] was 0.0685 (inactive), the “cell viability (log2)” value under setting [3] is 0.072 (inactive) and the “cell viability (log2)” value under setting [4] was 0.0923 (inactive).

For `C[C@@H](O)[C@H]1C(=O)N2C(C(=O)[O-])=C(SC3Cn4cnc[n+]4C3)[C@H](C)[C@H]12` (some centres not stated), the “cell viability (log2)” value is 0.0935 (inactive) under setting [5]; 0.0362 (inactive) under setting [6]; 0.108 (inactive) under setting [7]; 0.0849 (inactive) under setting [8]; 0.0657 (inactive) under setting [9]; 0.0643 (inactive) under setting [10]. The “cell viability (log2)” value is 0.107 (inactive) under setting [11]; 0.0482 (inactive) under setting [12]; 0.0477 (inactive) under setting [13]; 0.0712 (inactive) under setting [14]; 0.131 (inactive) under setting [15]; 0.0731 (inactive) under setting [16].

In the case of `CN=c1nc(C2C=CC=CC2)n(C2C=CC=CC2)s1` (configuration not stated), the “cell viability (log2)” value reads like this: under setting [17], 0.18 (inactive); under setting [18], 0.0729 (inactive); under setting [19], 0.119 (inactive); under setting [20], 0.0881 (inactive).

Consider `C/C(=C\CO)CCC[C@H](C)CCC[C@H](C)CCCC(C)C`, for which the “cell viability (log2)” value under setting [1] is 0.0657 (inactive), the “cell viability (log2)” value under setting [2] is 0.0273 (inactive), the “cell viability (log2)” value under setting [3] is 0.135 (inactive) and the “cell viability (log2)” value under setting [4] was -0.104 (inactive).

As for `CCCCC[C@@H](CC(=O)O)C(=O)O`, the “cell viability (log2)” value reads like this: under setting [1], 0.0401 (inactive); under setting [2], 0.147 (inactive); under setting [3], 0.16 (inactive); under setting [4], 0.126 (inactive).

As to `CO[C@H]1C=CC2CCN3CCC4=C(CC(=O)OC4)[C@]23C1` (some centres not stated), the “cell viability (log2)” value was 0.124 (inactive) under setting [17], 0.124 (inactive) under setting [18], 0.0895 (inactive) under setting [19] and 0.152 (inactive) under setting [20].

`CC1(C)OC(=O)C=C[C@@]2(C)C1C[C@@H](O)[C@]1(C)C2CC[C@@]2(C)[C@H](c3ccoc3)OC(=O)C3OC321` (some centres not stated): the “cell viability (log2)” value is, setting by setting: under setting [1], 0.0796 (inactive); under setting [2], 0.0686 (inactive); under setting [3], 0.159 (inactive); under setting [4], 0.0743 (inactive).

In the case of `Cc1nc2ccc(NC(=S)N3CCCC3)cc2nc1C`, the “cell viability (log2)” value is -0.0193 (inactive) under setting [1], 0.0405 (inactive) under setting [2], 0.0212 (inactive) under setting [3] and 0.0752 (inactive) under setting [4].

Turning to `CC1=C(C(=O)Nc2cccc(Cl)c2)C(c2cccs2)NC(=S)N1` (configuration not stated), the “cell viability (log2)” value was 0.0938 (inactive) under setting [1], 0.0927 (inactive) under setting [2], 0.145 (inactive) under setting [3] and 0.108 (inactive) under setting [4].

Take `O=C(Nc1cccc(Cl)c1)/C(=C\c1ccco1)NC(=O)c1cccs1`: the “cell viability (log2)” value is, setting by setting: under setting [1], -0.0172 (inactive); under setting [2], 0.0581 (inactive); under setting [3], 0.0419 (inactive); under setting [4], 0.0226 (inactive).
